Assay [1] is described as follows: TOX21_p53_BLA_p2_viability: Viability Assessment in the Tox21 HCT-116 p53 Agonism Beta-lactamase Assay, Phase 2 (AID 2283591).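 Note: compound exposure lasted 16 h at 37 °C; actives lower the ATP signal meaning cytotoxicity.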 The method, boiled down:
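HCT116 p53-bla cells, 4000/well, dosed after 5 h plating (217-fold dilution of DMSO stocks) and incubated 16 h at 37C. Viability taken as cellular ATP by CellTiter-Glo luminescence after 30 min RT; signal loss marks cytotoxicity.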

Assay [2] has as its target Cellular tumor antigen p53 (Homo sapiens) (UniProt P04637). Briefly: TOX21_p53_BLA_p5_ratio: Tox21 HCT-116 p53 Agonism Beta-lactamase Assay, Ratio, Phase 5 (AID 2283599). The method, boiled down:
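HCT-116 p53-bla cells (4000/well) plated 5 h, dosed with compound (217-fold DMSO dilution) for 16 h at 37 C; CCF4-AM substrate 2 h at room temperature. Activity is the 460/530 nm emission ratio (405 nm excitation), fitted in gain-of-signal direction versus DMSO.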

The nature of assay [3]: TOX21_p53_BLA_p4_viability: Viability Assessment in the Tox21 HCT-116 p53 Agonism Beta-lactamase Assay, Phase 4 (AID 2283597).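 Note: hits lower the luminescence signal meaning cytotoxicity.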 The method, boiled down:
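Cells plated, 5 h pre-incubation; DMSO compounds pinned (217-fold dilution); 16 h, 37C/5% CO2; CCF4-AM 2 h RT; CellTiter-Glo 30 min RT; luminescence read.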

In assay [4] the target is Cellular tumor antigen p53 (Homo sapiens) (UniProt P04637). In words: TOX21_p53_BLA_p4_ratio: Tox21 HCT-116 p53 Agonism Beta-lactamase Assay, Ratio, Phase 4 (AID 2283601). The method, boiled down:
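HCT-116 p53 beta-lactamase reporter cells (4000/well) preincubated 5 h, then compound (217-fold dilution of DMSO stock) for 16 h at 37C. CCF4-AM substrate added 2 h at room temperature; 460/530 nm emission ratio fitted upward versus DMSO.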

The nature of assay [5]: TOX21_p53_BLA_p5_viability: Viability Assessment in the Tox21 HCT-116 p53 Agonism Beta-lactamase Assay, Phase 5 (AID 2283600). The method, boiled down:
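4000 cells/well; 5 h pre-incubation; DMSO compounds pin-transferred, 217-fold dilution; 16 h, 37C/5% CO2; CCF4-AM 2 h RT; CellTiter-Glo 30 min RT; luminescence.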

A short description of assay [6]: CCTE_Harrill_HTTr_Viability_MCF7: CCTE's 6-hour Cell Viability Assessment for the High-Throughput Transcriptomics (HTTr) Platform, in MCF-7 cells cultured in DMEM + 10% fetal bovine serum, Harrill Lab (AID 2284010; active = hit-call score of the fitted dose curve at least 0.9, where 1 is the maximum; inactive = score below 0.9). A digest of the protocol:
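MCF-7 cells in DMEM + 10% FBS, 384-well, exposed 6 h to an eight-point dilution series. Membrane integrity scored by high-content imaging of propidium iodide exclusion; bidirectional fit versus DMSO.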

A short description of assay [7]: CCTE_Harrill_HTTr_Apoptosis_MCF7: CCTE's 6-hour Apoptosis Assessment for the High-Throughput Transcriptomics (HTTr) Platform, in MCF-7 cells cultured in DMEM + 10% fetal bovine serum, Harrill Lab (AID 2284011; active = hit-call score of the fitted dose curve at least 0.9, where 1 is the maximum; inactive = score below 0.9). A digest of the protocol:
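MCF-7 (DMEM + 10% FBS), 384-well; 8-pt dilution series, 6 h chemical exposure; caspase-3/7 activation via CellEvent Caspase 3/7 Green, HCI; bidirectional fit vs DMSO.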

The nature of assay [8]: CCTE_Harrill_HTTr_CellCount_MCF7: CCTE's Cell Proliferation Assessment for the High-Throughput Transcriptomics (HTTr) Platform, Harrill Lab (AID 2284012).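 Note: cells exposed to compound for six hours; intended direction is loss of nuclei count meaning fewer cells.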 A digest of the protocol: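 MCF7 cells exposed 6 hours to an eight-point dilution series; Hoechst-stained nuclei counted by high-content imaging. Bidirectional curve fitting against DMSO baseline.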
Assay [9] addresses Thyroid hormone receptor alpha (Rattus norvegicus) + Thyroid hormone receptor beta (Rattus norvegicus) (UniProt P18113+P63059). In words: TOX21_TR_LUC_GH3_Antagonist_Followup: Tox21 GH3 Thyroid Hormone Receptor Antagonism Luciferase Follow-Up Assay (AID 2283942). The method, boiled down: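 Antagonist mode: GH3 cells seeded 1,500/well, compounds at 15 concentrations (92 uM to 5nM final) plus T3 at 1.0 nM final, 24 h at 37C. Luciferase read with ONE-Glo after 30 min at room temperature.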

Assay [10] has as its target THRA (gene 7067) (UniProt P10827). In words: TOX21_TRA_COA_Antagonist_Followup_ratio: Tox21 Thyroid Hormone Receptor alpha Antagonism through Coactivator Recruitment Follow-Up Assay, Ratio (AID 2283953). A digest of the protocol:
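520:495 nm emission ratio (excitation 340 nm) reports fluorescein-SRC-2 peptide recruitment to GST-TRα LBD by TR-FRET with Tb anti-GST antibody. Values were normalized to DMSO (0%) and T3 control wells (100%); loss of signal indicated antagonism.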

In assay [11] the target is THRB (gene 7068) (UniProt P10828). Briefly: TOX21_TRB_BLA_Antagonist_Followup_ratio: Tox21 Thyroid Hormone Receptor beta Antagonism Beta-lactamase (BLA) Follow-Up Assay, Ratio (AID 2283958). A digest of the protocol: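 HEK293T cells with a GAL4-TRb LBD fusion and UAS-bla reporter, 3,000 cells/well in phenol red-free DMEM with 2% charcoal-stripped FBS. Exposed 18 h at 37C to 11 concentrations in triplicate; CCF4 460:530 nm ratio after 2 h, DMSO-referenced.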
THRB (gene 7068), sequence (P10828 whole entry, looked up, the tested form may be a part): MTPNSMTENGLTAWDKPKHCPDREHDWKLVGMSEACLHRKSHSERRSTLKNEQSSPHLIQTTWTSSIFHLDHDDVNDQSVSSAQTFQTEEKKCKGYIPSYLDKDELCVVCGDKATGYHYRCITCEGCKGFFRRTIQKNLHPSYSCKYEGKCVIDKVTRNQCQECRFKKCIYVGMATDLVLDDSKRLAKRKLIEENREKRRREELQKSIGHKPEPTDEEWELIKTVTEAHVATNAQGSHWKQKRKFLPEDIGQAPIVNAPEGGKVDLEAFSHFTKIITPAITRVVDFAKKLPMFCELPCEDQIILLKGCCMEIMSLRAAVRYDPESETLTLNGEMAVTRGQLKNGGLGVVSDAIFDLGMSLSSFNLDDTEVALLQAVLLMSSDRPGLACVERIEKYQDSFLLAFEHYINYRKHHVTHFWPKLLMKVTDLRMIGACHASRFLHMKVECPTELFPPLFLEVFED

The target is the same in assay [12]. Briefly: TOX21_TRB_COA_Antagonist_Followup_ratio: Tox21 Thyroid Hormone Receptor beta Antagonism through Coactivator Recruitment Follow-Up Assay, Ratio (AID 2283967). The method, boiled down: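 Cell-free TR-FRET: GST-TRb LBD (5.0 nM) with fluorescein-SRC-2 peptide (200 nM) and Tb anti-GST antibody (2 nM), 0.10% BSA. 520:495 nm emission ratio normalized to DMSO (0%) and T3 (100%).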

Assay [13] in a line: TOX21_TR_RXR_BLA_Antagonist_Followup_viability: Viability Assessment in the Tox21 Thyroid Hormone Receptor beta Retinoid X Receptor alpha (RXRa) Antagonism Beta-lactamase (BLA) Follow-Up Assay (AID 2283979). The method, boiled down:
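RXRa-bla HEK293T cells (2,500/well, phenol red-free DMEM, 2% charcoal-stripped FBS) were attached 5 h, then exposed to compounds at 11 concentrations in triplicate for 16 h at 37C. Viability measured by CellTiter-Glo ATP luminescence, bidirectional fitting versus DMSO.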

Molecules are shown by their SMILES. Inconclusive results are not listed. The source made the active and inactive calls. Rule for the calls, unless noted: active = hit-call score of the fitted dose curve at least 0.9, where 1 is the maximum; inconclusive = response in the unintended direction; inactive = score below 0.9.

Cellular tumor antigen p53 (Homo sapiens), sequence (P04637 whole entry, looked up): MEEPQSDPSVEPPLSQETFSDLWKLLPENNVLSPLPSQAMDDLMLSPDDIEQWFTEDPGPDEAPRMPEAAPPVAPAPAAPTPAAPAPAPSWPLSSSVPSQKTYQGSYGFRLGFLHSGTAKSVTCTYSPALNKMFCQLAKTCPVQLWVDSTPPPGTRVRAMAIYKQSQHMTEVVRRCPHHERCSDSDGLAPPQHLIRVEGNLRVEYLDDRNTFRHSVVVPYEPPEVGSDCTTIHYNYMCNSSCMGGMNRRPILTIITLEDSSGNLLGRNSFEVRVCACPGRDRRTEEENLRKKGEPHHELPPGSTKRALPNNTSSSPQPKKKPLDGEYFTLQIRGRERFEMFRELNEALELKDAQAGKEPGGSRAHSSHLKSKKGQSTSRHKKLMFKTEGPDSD
THRA (gene 7067), sequence (P10827 whole entry, looked up, the tested form may be a part): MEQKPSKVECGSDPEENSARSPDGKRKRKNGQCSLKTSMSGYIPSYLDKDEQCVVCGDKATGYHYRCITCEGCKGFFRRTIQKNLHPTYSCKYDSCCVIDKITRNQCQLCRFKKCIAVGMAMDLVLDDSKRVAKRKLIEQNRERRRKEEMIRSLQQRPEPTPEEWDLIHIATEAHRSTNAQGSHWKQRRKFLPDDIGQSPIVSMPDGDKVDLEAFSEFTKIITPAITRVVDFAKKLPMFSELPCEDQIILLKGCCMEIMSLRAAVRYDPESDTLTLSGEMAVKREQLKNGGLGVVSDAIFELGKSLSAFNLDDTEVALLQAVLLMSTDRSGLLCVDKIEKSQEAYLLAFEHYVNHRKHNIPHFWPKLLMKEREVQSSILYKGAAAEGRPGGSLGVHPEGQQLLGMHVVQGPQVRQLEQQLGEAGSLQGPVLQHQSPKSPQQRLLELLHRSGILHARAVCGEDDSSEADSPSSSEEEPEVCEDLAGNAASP

In the case of `CS(=O)(=O)c1ccc([C@@H](O)[C@@H](CF)NC(=O)C(Cl)Cl)cc1`, the call in assay [1] and in assay [2] was inactive.

Regarding `CC(=O)N(CC(C)C(=O)O)c1c(I)cc(I)c(N)c1I` (configuration not stated), the outcome in assay [1], in assay [3], in assay [2] and in assay [4] was inactive.

On to `O=P(O)(O)C(O)(Cc1cnc2ccccn12)P(=O)(O)O`, for which the compound was classed as inactive in assay [1] and in assay [2].

With `O=C1NC2CCCCN2C12CCN(CCCN1c3ccccc3CCc3ccc(Cl)cc31)CC2` (configuration not stated), the results for the AC50 in assay [1] and in [3] were 37.5 µM (active) and 43 µM (active), respectively. Besides, the result in [4] was inactive.

With `CCOC(=O)NCCC[Si](OCC)(OCC)OCC`, the compound was classed as inactive in [1], in [3] and in assay [5].

For `CN1C(CCl)Nc2cc(Cl)c(S(N)(=O)=O)cc2S1(=O)=O` (configuration not stated), the compound was called inactive in assay [1], in [3], in assay [2] and in assay [4].

On to `Nc1ccc2c3c(cccc13)-c1ccccc1-2`, for which the outcome in assay [1], in assay [3] and in assay [5] was inactive.

For the compound `O=c1[nH]cnc2ccccc12`, the compound was classed as inactive in assay [1], in assay [3], in assay [2], in assay [5] and in assay [4].

As to `Cc1ccc(C(C)NC(=O)[C@@H](NC(=O)OC(C)C)C(C)C)cc1` (some centres not stated), the call in assay [1], in [3], in assay [2], in [5], in [4] and in assay [6] was inactive. In addition, the result in [7] and in assay [8] was inactive.

Regarding `NC(=O)c1ccncc1`, the call in [1], in assay [3], in assay [2] and in [4] was inactive.

Consider `N[C@@H](C(=O)N[C@@H]1C(=O)N2C(C(=O)O)=C(CSc3cn[nH]n3)CS[C@H]12)c1ccc(O)cc1`, for which the call in [1], in [3] and in [5] was inactive.

For `CC(=O)Nc1cccc(C)c1`, the result in [1], in [3], in assay [5] and in assay [4] was inactive.

Regarding `O=C(CCCCCCCCC#CI)Oc1ccccc1`, the compound was classed as inactive in assay [1], in assay [3], in assay [4], in [9], in [10] and in [11]. For the same compound, the outcome in assay [12] and in [13] was inactive.

As for `CC(=O)N=c1sc(S(N)(=O)=O)nn1C`, the compound was classed as inactive in assay [1], in assay [3], in assay [2], in [5] and in assay [4].

With `Nc1nc2c(ncn2CCC(CO)CO)c(=O)[nH]1`, the compound was called inactive in assay [1], in [3] and in [5].

Consider `CC(O)c1ccccc1` (configuration not stated), for which the compound was classed as inactive in [1], in assay [3], in [5] and in assay [4].

Consider `CC(C)(C)C(=O)Oc1ccc(S(=O)(=O)Nc2ccccc2C(=O)NCC(=O)O)cc1`, for which the call in assay [1], in assay [3], in [5] and in assay [4] was inactive.

With `O=C1C=CCCC1`, the outcome in [1], in assay [2] and in assay [5] was inactive.

`CCC(C)(C)C(=O)O`: the compound was called inactive in assay [1], in assay [3], in assay [5] and in assay [4].

Take `CNS(=O)(=O)CCc1ccc2[nH]cc(C3CCN(C)CC3)c2c1`: the compound was classed as inactive in assay [1], in assay [3], in assay [5] and in assay [4].

With `NS(=O)(=O)c1cc2c(cc1Cl)NC(CSCc1ccccc1)=NS2(=O)=O`, the compound was classed as inactive in [1] and in [2].

Regarding `O=C(CN1CCN(Cc2ccc3c(c2)OCO3)CC1)N1c2ccccc2Sc2ccccc21`, the call in assay [1], in [3], in [2], in [5] and in [4] was inactive.

For the compound `NC(=S)Nc1cccc2ccccc12`, the call in assay [1], in assay [3], in [2] and in [4] was inactive.

Regarding `Cn1ccc2cc3c(cc21)CCN3C(=O)Nc1cccnc1`, the call in [1], in assay [3], in [2] and in assay [4] was inactive.

Take `c1ccc(COCc2ccccc2)cc1`: the compound was called inactive in [1], in [3], in [2] and in [4].

As to `CCCNCC(O)COc1ccccc1C(=O)CCc1ccccc1` (configuration not stated), the outcome in [1], in assay [3] and in [5] was inactive.

As for `CNCCCN1c2ccccc2CCc2ccccc21`, the outcome in [1], in [3], in assay [5] and in assay [4] was inactive.

Take `Nc1c(NC/C=C\COc2cc(CN3CCCCC3)ccn2)c(=O)c1=O`: the call in assay [1] and in assay [2] was inactive.

Consider `O=C1c2ccccc2CN2C(=O)c3ccccc3CN12`, for which the compound was classed as inactive in assay [1], in assay [3], in [2] and in assay [4].

In the case of `O=C1c2c(O)cccc2C([C@@H]2O[C@H](CO)[C@@H](O)[C@H](O)[C@H]2O)c2cc(CO)cc(O)c21` (some centres not stated), the call in assay [1], in [3], in [2], in assay [5] and in assay [4] was inactive.

Source of the values: PubChem BioAssay (EPA / NIEHS).
